# Data reported in PubChem BioAssay (Tox21).
# Values joined by “and” are separate entries in the source; they are usually repeats but may differ in a detail not shown here. Equal values may be shown once. Inconclusive results are not listed. A call without a number means that no potency is given here. Some compounds were tested as several samples or in several runs, with calls that do not always agree. Active and inactive are the calls of the source. Unless noted, the call rests on the fitted dose curve; in most records, active means well fitted curve in the direction sought with a large enough effect in the repeat runs; inconclusive means weak or mixed curves; inactive means no such curve, though single readings can be large; an effect the other way counts as inactive or inconclusive.
# What was measured:
# [1] = qHTS assay to identify small molecule antagonists of the constitutive androstane receptor (CAR) signaling pathway - cell viability counter screen (AID 1224837); conditions: HepG2-CYP2B6-hCAR viability, CellTiter-Fluor, 23 h, co-treated with 50 nM CITCO; series mostly up to 92.4 µM; further: nearly all actives have a fitted effect of over 45% in size
# Method in brief: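 Multiplexed cytotoxicity read-out for the CAR antagonist screen: double-stable HepG2-CYP2B6-hCAR cells co-treated with 50 nM CITCO (final) and compound over 15 concentrations, incubated 23 hr, then assessed by CellTiter-Fluor fluorescence.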
# [2] = biological target: Nuclear receptor subfamily 1 group I member 3 (Homo sapiens) (UniProt Q14994); experiment: qHTS assay to identify small molecule antagonists of the constitutive androstane receptor (CAR) signaling pathway (AID 1224838); conditions: HepG2-CYP2B6-hCAR luciferase, CITCO-stimulated, 24 h; series mostly up to 92.4 µM; further: nearly all actives have a fitted effect of over 40% in size; further: potency means the concentration at half of the fitted maximal effect
# Method in brief: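 Compounds were titrated across 15 concentrations onto HepG2 cells double-stably expressing hCAR and a CYP2B6-2.2kb reporter, together with 50 nM CITCO (final). After 24 h at 37 C, luciferase activity was measured by luminescence.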
# [3] = biological target: Nuclear receptor subfamily 1 group I member 3 (Homo sapiens) (UniProt Q14994); experiment: qHTS assay to identify small molecule agonists of the constitutive androstane receptor (CAR) signaling pathway (AID 1224839); conditions: HepG2 hCAR CYP2B6-luciferase, agonist mode, 24 h; series mostly up to 92.4 µM; further: nearly all actives have a fitted effect of over 15% in size; further: potency means the concentration at half of the fitted maximal effect;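 on activation: HepG2 cells stably carrying human CAR and a CYP2B6 luciferase reporter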
# Method in brief: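 Luminescence read-out (ONE-Glo, 30 min, room temperature) from double-stable HepG2-CYP2B6-hCAR cells exposed 24 h to 15-point compound series in presence of 0.75 uM PK11195 final.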
# [4] = qHTS assay to identify small molecule antagonists of the estrogen related receptor signaling pathway with the pleiotropic PPARgamma coactivator (PGC) from Tox21 10K library - cell viability counter screen (AID 1224840; active means well fitted cell-killing curve with a large enough effect in the repeat runs, not every such curve was filed as active; further: nearly all actives have a fitted effect of over 40% in size); conditions: PGC/ERR reporter cells viability, CellTiter-Fluor, 17.5 h; series mostly up to 92.4 µM
# Method in brief: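 Step one, plate 2,000 PGC/ERR cells per well; step two, incubate 6 h at 37 C/5% CO2; step three, pin-transfer compounds; step four, incubate 17.5 h; step five, add CellTiter-Fluor and read fluorescence after 30 min.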
# [5] = biological target: Thyrotropin receptor (Homo sapiens) (UniProt P16473); experiment: qHTS assay to identify small molecule agonists of the thyroid stimulating hormone receptor (TSHR) signaling pathway (AID 1224843; calls by dose curve; further: nearly all actives have a fitted effect of over 45% in size; further: potency means the concentration at half of the fitted maximal effect); conditions: TSHR-HEK293 cells, cAMP HTRF, agonist mode, 30 min; series mostly up to 92.4 µM
# Method in brief: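 HEK293 cells stably bearing the thyrotropin receptor were plated at 800 cells/well and challenged with compound (30 min, RT). Accumulated cAMP was quantified via cAMP-d2 competing for cryptate-tagged antibody.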
# [6] = qHTS assay to identify small molecule agonists of the hypoxia (HIF-1) signaling pathway - cell viability counter screen (AID 1224844; calls by dose curve; further: nearly all actives have a fitted effect of over 50% in size); conditions: HRE-bla ME-180 viability, CellTiter-Glo luminescence, 17 h; series mostly up to 76.8 µM
# Method in brief: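 Tox21 10K compounds were added to HRE-bla ME-180 cells (0.5% dialyzed FBS) and incubated 17 hrs at 37C; ATP-based CellTiter-Glo luminescence then reported cell viability in the same wells.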
# [7] = qHTS assay to identify small molecule agonists of H2AX (AID 1224845; active means well fitted activation curve with a large enough effect in the signal ratio in the repeat runs, not every such curve was filed as active; the % refers to the signal ratio); conditions: CHO-K1 phospho-H2AX Ser139 HTRF, 3 h; series mostly up to 154 µM
# Method in brief: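 Phospho-H2AX Ser139 measured by HTRF (ex 320 nm; em 665 and 620 nm) after 24 hr antibody incubation. Compounds, 15 concentrations, 0.76% DMSO, were applied to CHO-K1 cells for 3hr at 37C before lysis.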
# [8] = qHTS assay to identify small molecule agonists of the hypoxia (HIF-1) signaling pathway (AID 1224846; active means well fitted activation curve with a large enough effect in the signal ratio in the repeat runs, not every such curve was filed as active; the % refers to the signal ratio); conditions: HRE-bla ME-180 cells, beta-lactamase ratio, 17 h; series mostly up to 76.8 µM
# Method in brief: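 Steps: seed ME-180 HRE-bla cells (2,000/well, 0.5% dialyzed FBS); incubate 5 hrs at 37C; pin-transfer compounds or DMSO; incubate 17 hrs; add LiveBLAzer B/G substrate CCF4-AM; measure reporter activation by FRET.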
# [9] = qHTS assay to identify small molecule antagonists of the estrogen related receptor signaling pathway with the pleiotropic PPARgamma coactivator (PGC) from Tox21 10K library (AID 1224841; call rule not given here; further: actives are mostly falling curves and most rising ones were filed inactive; nearly all actives have a fitted effect of over 50% in size; further: potency means the concentration at half of the fitted maximal effect); conditions: PGC/ERR reporter cell line, ONE-Glo luciferase, 18 h; series mostly up to 92.4 µM
# Method in brief: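 Antagonism in this quantitative HTS is taken from loss of luciferase signal in PGC/ERR cells. Cells (2,000/well) are treated with compounds in DMSO after a 6 h settling period and read by One-Glo luminescence after 18 h.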
# [10] = qHTS assay to identify small molecule agonists of the estrogen related receptor signaling pathway with the pleiotropic PPARgamma coactivator (PGC) from Tox21 10K library (AID 1224842); conditions: PGC/ERR reporter cell line, luciferase ONE-Glo, 18 h; series mostly up to 92.4 µM; further: nearly all actives have a fitted effect of over 15% in size
# Method in brief: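 Luminescence from One-Glo (30 min, room temperature) measured after PGC/ERR cells had 18 h at 37 C with pinned compound (23 nL in DMSO). Cells had been seeded at 2,000 per well and pre-incubated 6 h.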
# Nuclear receptor subfamily 1 group I member 3 (Homo sapiens), sequence (Q14994 whole entry, looked up): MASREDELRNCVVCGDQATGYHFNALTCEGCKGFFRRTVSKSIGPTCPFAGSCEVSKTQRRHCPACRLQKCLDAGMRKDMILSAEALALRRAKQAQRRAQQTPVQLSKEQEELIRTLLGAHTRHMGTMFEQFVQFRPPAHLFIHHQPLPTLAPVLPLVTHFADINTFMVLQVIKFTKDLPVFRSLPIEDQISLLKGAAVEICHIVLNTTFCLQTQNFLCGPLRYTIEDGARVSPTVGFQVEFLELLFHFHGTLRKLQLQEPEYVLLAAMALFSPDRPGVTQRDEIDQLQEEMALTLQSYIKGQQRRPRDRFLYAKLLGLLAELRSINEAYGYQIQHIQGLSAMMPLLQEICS
# Thyrotropin receptor (Homo sapiens), sequence (P16473 whole entry, looked up): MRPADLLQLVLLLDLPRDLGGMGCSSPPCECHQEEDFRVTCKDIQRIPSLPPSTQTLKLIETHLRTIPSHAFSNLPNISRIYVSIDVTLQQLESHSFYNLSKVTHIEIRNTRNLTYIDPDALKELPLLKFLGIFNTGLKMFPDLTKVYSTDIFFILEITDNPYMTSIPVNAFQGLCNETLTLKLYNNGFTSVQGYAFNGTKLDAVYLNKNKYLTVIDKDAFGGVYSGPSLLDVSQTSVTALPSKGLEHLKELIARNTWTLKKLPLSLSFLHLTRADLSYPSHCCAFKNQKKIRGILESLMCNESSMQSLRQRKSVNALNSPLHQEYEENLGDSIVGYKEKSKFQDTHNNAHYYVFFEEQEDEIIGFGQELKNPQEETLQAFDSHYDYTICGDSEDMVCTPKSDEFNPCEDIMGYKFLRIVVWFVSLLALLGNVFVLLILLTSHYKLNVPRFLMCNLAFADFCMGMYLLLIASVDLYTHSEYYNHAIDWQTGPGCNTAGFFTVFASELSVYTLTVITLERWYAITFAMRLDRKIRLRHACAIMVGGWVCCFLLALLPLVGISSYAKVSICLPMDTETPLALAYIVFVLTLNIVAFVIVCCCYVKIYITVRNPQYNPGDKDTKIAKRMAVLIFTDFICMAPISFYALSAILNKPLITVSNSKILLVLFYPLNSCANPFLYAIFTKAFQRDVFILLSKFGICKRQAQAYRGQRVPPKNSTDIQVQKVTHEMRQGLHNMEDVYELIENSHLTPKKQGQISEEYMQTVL
SMILES,Potency [1],Potency [2],Potency [3],Potency [4],Potency [5],Potency [6],Potency [7],outcome [8],Potency [9],outcome [10],"viability change, negative = cytotoxic [4]",activation [5],activation (H2AX phosphorylation) [7]
CCCCC(CC)CO (centres undefined),inactive,inactive,inactive,inactive,inactive,inactive,inactive,inactive,–,–,–,–,–
CCCC(C)=O,inactive,inactive,inactive,inactive,–,inactive,inactive,inactive,–,–,–,–,–
c1ccc2c(c1)ccc1ccccc12,inactive,inactive,inactive,inactive,–,inactive,inactive,inactive,inactive,inactive,–,–,–
CN(C)CCCN,inactive,inactive,inactive,–,inactive,inactive,inactive,inactive,inactive,inactive,–,–,–
CCCCCOC(C)=O,inactive,2.2 µM (active) and inactive,inactive,inactive,inactive,inactive,inactive,inactive,–,–,–,–,–
O=C(O)c1cc(=O)c2c(OCC(O)COc3cccc4oc(C(=O)O)cc(=O)c34)cccc2o1,inactive,inactive,inactive,inactive,inactive,inactive,inactive,–,–,–,–,–,–
CCC(O)OCCCOC (centres undefined),inactive,inactive,inactive,–,inactive,inactive,inactive,inactive,inactive,inactive,–,–,–
COS(C)(=O)=O,inactive,inactive,inactive,inactive,inactive,inactive,inactive,inactive,35.7 µM (active) and inactive,inactive,–,–,–
CCCCOC(=O)COc1ccc(Cl)cc1Cl,inactive,inactive,inactive,inactive,–,inactive,inactive,inactive,–,–,–,–,–
Fc1ccc(Br)cc1,inactive,inactive,inactive,inactive,30.9 µM (active) and inactive,inactive,inactive,inactive,inactive,inactive,–,–,–
CN(C)CCOCCN(C)C,inactive,inactive,inactive,inactive,inactive,inactive,inactive,inactive,inactive,inactive,–,–,–
CC(=O)c1ccccc1,inactive,inactive,inactive,–,inactive,inactive,inactive,inactive,–,–,–,–,–
O=c1[nH]c(=O)n([C@H]2CCCO2)cc1F,inactive,inactive,inactive,–,inactive,inactive,inactive,inactive,–,–,–,–,–
CCN(CC)c1ccc(C(=O)c2ccccc2C(=O)O)c(O)c1,inactive,inactive,61.3 µM (active) and 34.4 µM (active),inactive,inactive,inactive,inactive,–,–,–,–,–,–
ON=C1CCCCC1,inactive,inactive,–,inactive,inactive,inactive,inactive,inactive,inactive,inactive,–,–,–
CCCSc1ccc2nc(NC(=O)OC)[nH]c2c1,inactive,inactive,–,inactive,–,inactive,–,inactive,–,–,–,–,–
CC1CCC(C(C)C)C(O)C1 (centres undefined),inactive,inactive,–,inactive,inactive,inactive,inactive,inactive,–,–,–,–,–
O=C(OCCOCCOC(=O)c1ccccc1)c1ccccc1,inactive,inactive,–,inactive,–,inactive,inactive,inactive,–,–,–,–,–
CCCCCC(N)=O,inactive,inactive,–,inactive,inactive,inactive,inactive,inactive,–,–,–,–,–
Cc1cccnc1,inactive,inactive,–,inactive,inactive,inactive,inactive,inactive,inactive,inactive,–,–,–
CCCCCCCC(=O)OC,inactive,inactive,–,–,inactive,inactive,inactive,inactive,–,–,–,–,–
C#CCN(C)Cc1ccccc1,inactive,inactive,–,inactive,inactive,inactive,inactive,–,–,–,–,–,–
Cc1ccc2oc(=O)ccc2c1,inactive,inactive,–,inactive,inactive,inactive,inactive,inactive,–,–,–,–,–
CCOC(=O)NNc1nncc2ccccc12,inactive,inactive,–,inactive,inactive,inactive,inactive,inactive,–,–,–,–,–
NNc1nncc2ccccc12,inactive,inactive,–,–,–,inactive,–,–,–,–,3.22% [at 19 µM] (inactive),-1.13% [at 19 µM] (inactive),1% [at 31.6 µM] (inactive)
CC(C)(N)CO,inactive,inactive,–,inactive,inactive,inactive,inactive,inactive,inactive,inactive,–,–,–
